Bioassay records deposited in PubChem by The Scripps Research Institute Molecular Screening Center.
This is a sample that favours compounds with a hit; in the whole collection about 3.5% have one here.
MITF inh: MITF inhibitors, primary screen, biochemical, AlphaScreen, human; Microphthalmia-associated transcription factor (Homo sapiens), O75030; AlphaScreen MITF homodimerization, bead proximity signal; inhibition, % at 2.6 µM; hit rate 0.91% among 650,000; AID 1259374, 2018; in the data active = inhibition above about 50%
FBW7 act: FBW7 E3 ligase activators, primary screen, biochemical, AlphaScreen, human; hit rate 0.13% among 650,000; normalized activity (activation), % at 26.1 µM; AlphaScreen FBW7–phospho-cyclin E peptide binding, activator screen; in the data active = normalized activity above about 1.9%;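 note: purified mutant Fbw7 with reduced substrate affinity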
TEAD-YAP inh: TEAD-YAP interaction inhibition, primary screen, TEAD-YAP interaction inhibitor project, luminescence, HEK-TIYL cells. TEAD-Gal4/YAP UAS-luciferase luminescence. inhibition, % at 9.12 µM. hit rate 1.4% among 640,000; in the data active = inhibition above about 32%
GPR151 activ: activators of human GPR151, primary screen, cell-based, PathHunter beta-arrestin, luminescence; G-protein coupled receptor 151 (Homo sapiens), Q8TDV0; PathHunter beta-arrestin GPR151 cells; activation, % at 11.2 µM; hit rate 1% among 650,000; AID 1508602, 2020; in the data active = activation above about 4.9%
GPR151 conf act: GPR151 activators, triplicate retest, confirmation, cell-based, PathHunter beta-arrestin, luminescence; GPR151 PathHunter beta-arrestin cells, 90 min; % of EA-reagent control over plate median; shares compounds with GPR151 activ; 6,700 tested, under 10 active; activation, % at 11.2 µM;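 active = mean percent activation across replicates above the confirmation screen cutoff of 4.91%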
GPR119 counter: GPR119 activators in beta-arrestin cells, counter-screen for GPR151 activator project, cell-based, PathHunter beta-arrestin, luminescence, triplicate | activation, % at 11.2 µM | 90 min; 0 = compound-well median, 100 = enzyme-acceptor control | shares compounds with GPR151 activ | hit rate 0.3% among 6,700;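 active = mean percent activation in the counterscreen above 29.09%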;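 note: counterscreen on off-target GPR119 to flag nonselective hits from the GPR151 activator screen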
Target sequence (Q8TDV5 whole entry, looked up): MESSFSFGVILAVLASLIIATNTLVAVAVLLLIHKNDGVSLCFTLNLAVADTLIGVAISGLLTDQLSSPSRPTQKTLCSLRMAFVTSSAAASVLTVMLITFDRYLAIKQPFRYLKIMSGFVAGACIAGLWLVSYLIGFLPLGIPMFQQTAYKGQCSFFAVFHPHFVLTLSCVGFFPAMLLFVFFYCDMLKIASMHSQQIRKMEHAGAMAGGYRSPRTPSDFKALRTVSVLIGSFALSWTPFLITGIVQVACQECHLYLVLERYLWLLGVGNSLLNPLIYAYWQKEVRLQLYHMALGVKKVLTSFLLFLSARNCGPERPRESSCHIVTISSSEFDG
Numbers stand for hits; i = inactive; nt = no result shown.

SMILES | MITF inh | FBW7 act | TEAD-YAP inh | GPR151 activ | GPR151 conf act | GPR119 counter
Cc1cccc(C(=O)NNC(=O)/C=C/C(=O)O)c1 | i | i | i | 9.2 | i | i
O=C(NCCN1CCCC1)C1(S(=O)(=O)c2ccc(Cl)cc2)CC1 | i | i | i | i | nt | nt
O=C(Nc1ccc(-c2nc3ccccc3o2)cc1)c1cc(I)ccc1Cl | i | i | i | 7.4 | i | i
COc1ccc(NC(=O)C(=O)N/N=C/c2ccc(C(=O)O)cc2)c(OC)c1 | i | i | i | i | nt | nt
O=C(Cc1ccccc1)Nc1cccc(C(=O)OCC(=O)c2ccc([N+](=O)[O-])cc2)c1 | i | i | i | i | nt | nt
CCC(C)NC(=O)C1CCCN(S(=O)(=O)N2CCOCC2)C1 (stereo unspecified) | i | i | i | 8.8 | i | i
CCOC(=O)c1sc(=N)n(CC(=O)c2ccc(F)cc2)c1C | i | i | i | i | nt | nt
CCN(CC)c1ccc(/C=N/N2C(=O)c3ccccc3C2=O)c(O)c1 | i | i | i | 8.3 | i | i
CCOc1ccccc1OCCN1CCOCC1 | i | i | i | i | nt | nt
NC(=O)c1cc2c(ccc3ccccc32)oc1=Nc1ccccc1 | i | i | i | 5.2 | i | i
CCN1CCN(C2=NS(=O)(=O)C(c3ccc(C)cc3)=C2C)CC1 | i | i | i | 11.7 | i | i
COc1ccc(CN2CCN(Cc3cc(OC)c4c(c3)OCO4)CC2)cc1OC | i | i | i | i | nt | nt
Cc1cccn2c(CN(C)CCC3CCOCC3)c(C(=O)N(C)CCc3ccccc3)nc12 | i | i | i | 6.2 | i | i
c1ccc(CN2CCN(Cc3nnnn3Cc3cccs3)CC2)cc1 | i | i | i | 5.9 | i | i
COc1cc(-c2cc(C(=O)O)c3c(-c4ccc([N+](=O)[O-])cc4)[nH]nc3n2)ccc1O | i | i | i | i | nt | nt
CCC(C)(C)NC(=O)C(OC(=O)c1ccco1)c1ccc(OC)cc1 (stereo unspecified) | i | i | i | i | nt | nt
Cc1ccc(-c2noc(CN(C(=O)CCN3C(=O)c4ccccc4C3=O)C(C)C)n2)cc1 | i | i | i | 5.1 | i | i
CC(CC(=O)Nc1ccc(F)cc1Cl)S(=O)(=O)c1ccc2c(c1)OCC(=O)N2 (stereo unspecified) | i | i | i | 7.7 | i | i
C#CCOc1ccc(/C=c2\sc3nc4cc(C)c(C)cc4n3c2=O)cc1 | i | i | i | i | nt | nt
NNc1nc(N2CCOCC2)nc(N(c2ccccc2)c2ccccc2)n1 | i | i | i | 9.0 | i | i
CCOc1cc(CNn2nnnc2N)cc(Cl)c1OCC(=O)NC(C)(C)C | i | i | i | 5.2 | i | i
Cc1ccc(/C=N/Nc2nncc(-c3ccccc3)n2)o1 | i | i | i | i | nt | nt
Ic1ccc(OCCCNC2CCCC2)cc1 | i | i | i | i | nt | nt
CCn1c(=O)c2ccccc2n2c(SCC(N)=O)nnc12 | i | i | i | 6.3 | i | i
Cn1c(=O)c2c(ncn2Cc2ccc(C#N)cc2)n(C)c1=O | i | i | i | i | nt | nt
SMILES | MITF inh | FBW7 act | TEAD-YAP inh | GPR151 activ | GPR151 conf act | GPR119 counter
COc1ccc(/C=N/NC(=O)c2cccc(Br)c2)cc1 | i | i | i | i | nt | nt
NC(=O)c1ccc(NC(=O)CN2CCc3ccccc3C2)cc1 | i | i | i | i | nt | nt
O=C(Nc1ccc2c(c1)CN(C1CSCCSC1)CC2)c1ccncc1 | i | i | i | 5.3 | i | i
COc1cc(I)cc(CNc2ccc(F)cc2)c1O | i | i | i | 5.4 | i | i
Cc1ccc(-n2c3c(cc(C(=O)Nc4ccc5c(c4)OCCO5)c2=O)C(=O)CCC3)cc1 | i | i | i | 5.0 | i | i
CC(C)[C@@H](CO)Nc1ccc2ncc(-c3cccc(C(F)(F)F)c3)n2n1 | i | i | i | i | nt | nt
O=C(Nc1cc(C(F)(F)F)ccc1Cl)c1cc2nc(-c3ccc(Br)cc3)cc(C(F)(F)F)n2n1 | i | i | i | i | nt | nt
COc1ccc(-c2noc(-c3cccc(C)c3)n2)cc1 | i | i | i | i | nt | nt
CC(=O)Nc1ccc(-c2cnc3cccc(-c4ccncc4)c3c2)cc1 | i | i | i | 5.0 | i | i
O=C(COc1ccc(Cl)cc1)NCCCS(=O)(=O)N1CCN(c2ncccn2)CC1 | i | i | i | 7.5 | i | i
O=C(CN1C(=O)COc2ccc(Cl)cc21)NC1CCCCCC1 | i | i | i | i | nt | nt
COc1ccccc1N1CCN(S(=O)(=O)c2cc(C)sc2C)CC1 | i | i | i | 6.1 | i | i
Cc1cc(C(=O)N/N=C/c2ccccc2F)n[nH]1 | i | i | i | 9.8 | i | i
O=C(c1cccnc1)N1CCN(Cc2ccccc2Br)CC1 | i | i | i | i | nt | nt
Cc1ccccc1N(CC(=O)N1CCOCC1)S(=O)(=O)c1ccc(Cl)cc1 | i | i | i | 14 | i | i
CCCN(CCC)S(=O)(=O)c1ccc(C(=O)Nc2nc3ccc(OC)cc3s2)cc1 | i | i | i | i | nt | nt
O=C(O)c1cc(N2C(=O)C3C4C=CC(C4=C(c4ccccc4)c4ccccc4)C3C2=O)ccc1Cl (stereo unspecified) | i | i | i | 5.1 | i | i
Cc1cc(C(=O)Nc2ccc(F)cc2F)ccc1[N+](=O)[O-] | i | i | i | 5.2 | i | i
O=C(COc1ccccc1F)Nc1cc(-c2ccccc2)nn1CCO | i | i | i | i | nt | nt
CCOc1nc(NCc2ccccc2)nc(NCc2cccnc2)n1 | i | i | i | i | nt | nt
N#C/C(=N/Nc1cccc([N+](=O)[O-])c1)C(=N)N1CCCCC1 | i | i | i | i | nt | nt
COCC(C)n1c(C)cc(C(=O)COC(=O)c2oc3ccccc3c2C)c1C (stereo unspecified) | i | i | i | i | nt | nt
COCCCNC(=O)C1CCC(Cn2c(=O)c3sccc3n(Cc3cccc(C)c3)c2=O)CC1 (stereo unspecified) | i | i | i | 5.3 | i | i
CC(=O)NC1=NN(C(C)=O)C2(S1)C(=O)N(C)c1ccccc12 (stereo unspecified) | i | i | i | i | nt | nt
O=c1[nH]c2ccc(S(=O)(=O)NCc3ccccc3)cc2o1 | i | i | i | i | nt | nt
CC(=O)NC(=S)Nc1ccc(S(=O)(=O)N2CCc3ccccc32)cc1 | i | i | i | i | nt | nt
C/C(=C/c1ccccc1)C(=O)Nc1ccc(S(N)(=O)=O)cc1 | i | i | i | 5.0 | i | i
CCOc1cc(C(=O)NCc2n[nH]c(=S)n2-c2ccc(F)cc2)cc(OCC)c1OCC | i | i | i | i | nt | nt
CN(C)c1c2c(c(C#N)c3nc4ccccc4n13)CCC2 | i | i | i | i | nt | nt
